Drawing on PubChem BioAssay AID1794835 (Parasite Biology Lab, Institute for Biomedicine and …, 2023), this text covers outcome and inhibition for 46 compounds.

Hit rate of the full screen: of about 2,500 compounds, about 45 (2%) were called active. No stated cut-off is given here; in the data, active means inhibition mostly above about 45% (no sharp cut-off); inactive means mostly below about 37%. Many of the other results were omitted from the sample, so actives are more common in it than they were.

The assay can be described thus: anti-Giardia activity of synthetic compounds – Compounds Australia Scaffold Library subset, 24/48 h, primary screen (AID 1794835).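 On inhibition: 0% = parasite counts in DMSO vehicle wells.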 Conditions: Giardia lamblia BRIS/91/HEPU/1279 trophozoite counts, imaging, at 10 µM.
[1] abbreviates: measured here: growth inhibition at 24 h, stronger effect = higher value.

In the case of `CC(NC(=O)Cc1csc(Cc2ccccn2)n1)c1ccc(F)cc1` (stereo unspecified), the call was inactive. Also, the inhibition – broadly, the change of the read-out against control, counted positive when it falls – under setting [1] was 5.1%.
With `O=c1c2ccsc2ncn1Cc1nc(Cc2ccccc2)no1`, the inhibition entry was “inactive”.
Take `Cc1ncc([N+](=O)[O-])n1Cc1csc(Cc2ccccc2)n1`: the inhibition is, setting by setting: (stronger effect = higher value) 67% (active); under setting [1], 30.1%.
As to `O=C(Cc1ccccc1)NCc1nc(-c2ccc3c(c2)nnn3C2CCCC2)no1`, the inhibition entry was “inactive”.
Regarding `O=C(NCc1cccc(C(F)(F)F)c1)C1CCCN(c2nccnc2Oc2ccccc2)C1` (stereo unspecified), the inhibition (stronger effect = higher value) is 15.6% (inactive).
With `COc1ccc(CNC(=O)N2CCC(c3ccn4ncc(C(=O)N5CCOCC5)c4c3)CC2)cc1`, the inhibition reads like this: (stronger effect = higher value) 0.7% (inactive); under setting [1], 3.8%.
In the same order, the values of `CCCCN(CCCC)S(=O)(=O)c1ccc2c(c1)CCCC(=O)N2` are 27.2% (inactive) and 13.8%.
Turning to `COCCCN(Cc1ccco1)C(=O)Cn1cnc2onc(-c3ccc(Cl)cc3)c2c1=O`, the inhibition result is “inactive”.
Take `CCCn1nc(C(=O)N2CCCN(C(C)=O)CC2)ccc1=O`: the inhibition result was “inactive”.
Still for that read-out and setting: next, `NCc1c2n(c(=O)n(CC(=O)Nc3ccc4c(c3)OCCO4)c1=O)CCCCC2`: “inactive”.
`Cc1sc(C(=O)N2CCCC2)c2ncnc(NCc3ccc(F)c(Cl)c3)c12`: the inhibition by setting is: (stronger effect = higher value) 23.9% (inactive); under setting [1], 14.4%.
In the same order, the values of `Cc1cccc(CNS(=O)(=O)c2cc(-c3csc(C)n3)sc2C)c1` are 63.6% (active) and 21.2%.
The like results for `CCc1nc(-c2cc(S(=O)(=O)NCc3ccc(F)c(Cl)c3)c(C)s2)cs1` were, in that order, 43.9% (active) and 15.2%.
Consider `CCNS(=O)(=O)c1cc(-c2ccc(=O)n(CC)n2)sc1C`, for which the inhibition entry is “inactive”.
Turning to `Cc1sc(-c2ccc(=O)[nH]n2)cc1S(=O)(=O)NCc1cccnc1`, the inhibition entry is “inactive”.
Same read-out and setting: next, `CCc1nc(-c2cc(S(=O)(=O)NCc3ccccc3)c(C)s2)no1`: “inactive”.
As for `CN1CCN(CC2CCN(C(=O)Cc3cccc4ccccc34)CC2)CC1`, the inhibition (stronger effect = higher value) was 17.7% (inactive).
Turning to `COc1cccc(-c2noc(Nc3cccc(C)c3)n2)c1`, the result was inactive. The same compound returned an inhibition under setting [1] of 3.1%.
As to `COc1cccc(Nc2nc(N3CCN(c4ccccc4)CC3)nc3c2cnn3C)c1`, the inhibition by setting is: (stronger effect = higher value) 5.8% (inactive); under setting [1], 6.1%.
In the case of `COc1cccc(Nc2c3c(nc4ccccc24)CCC3)c1`, the inhibition runs as follows: (stronger effect = higher value) 62.3% (active); under setting [1], 22%.
In the same order, the values of `Fc1cccc(Nc2c3c(nc4ccccc24)CCC3)c1` are 55.5% (active) and 2.3%.
As for `CCc1cccc(NC(=O)C2CCCN(S(=O)(=O)c3c(C)noc3C)C2)c1` (stereo unspecified), the compound was classed as inactive. This compound also returned an inhibition under setting [1] of 13.3%.
For the compound `O=C1CSCN1CC(=O)N1CCCCC1c1cc2ccccc2[nH]1` (stereo unspecified), the inhibition result is “inactive”.
The same measure, in the same setting: next, `COc1ccc(-n2ccn(CC(=O)Nc3cccc(F)c3)c2=O)cc1`: “inactive”.
For the compound `COc1ccc(C2=Nc3ccccc3N(CC(=O)Nc3cccc(F)c3)C(=O)C2)cc1`, the inhibition reads like this: (stronger effect = higher value) 40.3% (active); under setting [1], 12.6%.
The like results for `COc1ccc(C2=Nc3ccccc3N(Cc3cccc(F)c3)C(=O)C2)cc1` were, in that order, 30.2% (inactive) and 8.7%.
On to `CNC(=O)N1C[C@@H](CN(C)C)[C@@H](C2CCN(CCC(C)C)CC2)C1`, for which the call was inactive. Under setting [1], this compound had an inhibition of 13.1%.
In the same order, the values of `COc1ccc(CNS(=O)(=O)c2ccc3onc(C(=O)N4CCCCC4)c3c2)cc1OC` are “inactive” and 3.7%.
In the case of `CC(=O)c1c(C)[nH]c(C(=O)Nc2nc(-c3ccco3)c(-c3ccco3)s2)c1C`, the inhibition (stronger effect = higher value) is 52.8% (active) and the inhibition under setting [1] came out at 25%.
For `O=C(NCc1ccccc1)c1cc(-c2ccco2)on1`, the inhibition entry is “inactive”.
As to `CCN1CCc2nc(NC(=O)c3ccccc3)sc2C1`, the inhibition result was “inactive”.
On to `Cc1ccc(NC(=O)c2ncoc2-c2ccco2)cc1Cl`, for which the inhibition result was “inactive”.
Consider `O=C(Nc1nc(-c2ccco2)c(-c2ccco2)s1)c1ccccc1`, for which the inhibition by setting is: (stronger effect = higher value) 71.2% (active); under setting [1], 27.2%.
Take `COCC(=O)N1CCC(Oc2ncccc2C(=O)N(C)C)CC1`: the inhibition (stronger effect = higher value) was 4.8% (inactive).
In the case of `O=C(c1ccc(F)cc1)N1CCN(c2nc3cc(Br)ccc3n3cccc23)CC1`, the inhibition entry is “inactive”.
On to `COc1cc(S(=O)(=O)N2CCN=C2Cc2ccccc2)c(OC)cc1Cl`, for which the inhibition result was “inactive”.
For the compound `O=C(c1ccc2nc[nH]c2c1)N1CCN(Cc2cccc(Cl)c2)CC1`, the compound was called inactive. This compound returned an inhibition under setting [1] of 6%.
For the compound `CCCC(=O)Nc1nnc(S(=O)(=O)N(C)Cc2ccco2)s1`, the inhibition entry was “inactive”.
Still for that read-out and setting: next, `Cc1noc2ncc(C(=O)N3CCN(CCO)CC3)cc12`: “inactive”.
In the case of `O=C(NC1CCCCC1)c1nc(Nc2ccccc2)c2ccccc2n1`, the inhibition reads like this: (stronger effect = higher value) 73.1% (active); under setting [1], 59.6%.
On to `O=C(c1nc(Nc2ccc(F)cc2)c2ccccc2n1)N1CCCCCC1`, for which the inhibition entry was “inactive”.
As to `O=C(NC1CCCCC1)c1cc(-c2ccco2)nc2ccccc12`, the inhibition reads like this: (stronger effect = higher value) 20.8% (inactive); under setting [1], 17.2%.
As for `CCC(OC1CCCC1)C(=O)N1CCN(c2nccn2C)CC1` (stereo unspecified), the call was inactive. The compound further registered an inhibition under setting [1] of 9.4%.
On to `CC(=O)Nc1cc(C(=O)NCCCN2CCC(C)CC2)ccc1S(=O)(=O)c1ccc(Cl)cc1`, for which the inhibition reads like this: (stronger effect = higher value) 23.9% (inactive); under setting [1], 5%.
Turning to `Cc1csc(-c2cc(S(=O)(=O)N3c4ccccc4CC3C)c(C)n2C)n1` (stereo unspecified), the inhibition (stronger effect = higher value) was 63.6% (active) and the inhibition under setting [1] was 22.6%.
In the same order, the values of `Cc1nn(Cc2csc(-c3ccsc3)n2)c(C)c1S(=O)(=O)N1CCc2ccccc21` are 7.1% (inactive) and 12.8%.
